Test results reported in the supplement of paper PMC11732987, “Enantioselective OTUD7B fragment discovery through chemoproteomics screening and high-throughput optimisation” (Communications Chemistry, 2025).
A number with no mark means an inactive call.

Legend:
Assay in all cases: log2 ratio of Biotin-Ahx-Ub-VS probe labelling (fragment/DMSO); higher = less target engagement (more negative = stronger competition), active = hit call of the paper (q ≤ 0.05, log2 ratio ≤ -1)
Conditions in all cases: compound concentration: 200 uM; treatment time: 3 h
OTUD6B = target: T1, OTUD6B (UniProt Q8N6M0)
T1 sequence (whole entry): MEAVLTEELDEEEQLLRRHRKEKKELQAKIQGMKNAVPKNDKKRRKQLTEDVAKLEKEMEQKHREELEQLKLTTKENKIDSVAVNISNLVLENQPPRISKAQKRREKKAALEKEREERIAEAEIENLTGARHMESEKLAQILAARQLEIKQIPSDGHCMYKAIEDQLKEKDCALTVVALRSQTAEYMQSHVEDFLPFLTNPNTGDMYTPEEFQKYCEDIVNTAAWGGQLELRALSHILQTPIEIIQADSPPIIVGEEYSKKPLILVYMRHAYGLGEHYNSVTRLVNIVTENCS
How it was run: (§1)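 Global-median-normalised Spectronaut label-free quantities were compared by unpaired t-test, and values are average log2 ratios of fragment over vehicle. Only proteins with ≥2 unique peptides were used. HEK293T lysate (495 µg per sample) was treated in triplicate with fragment at 200 µM or vehicle for 3 h and then with Biotin-Ahx-Ub-VS at 0.5 µM final for 1 h. Labelled DUBs were then NeutrAvidin-enriched, digested with LysC and trypsin, and run by diaPASEF LC-MS/MS.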

OTUD7B = target: T2, OTUD7B (UniProt Q6GQQ9)
T2 sequence (whole entry): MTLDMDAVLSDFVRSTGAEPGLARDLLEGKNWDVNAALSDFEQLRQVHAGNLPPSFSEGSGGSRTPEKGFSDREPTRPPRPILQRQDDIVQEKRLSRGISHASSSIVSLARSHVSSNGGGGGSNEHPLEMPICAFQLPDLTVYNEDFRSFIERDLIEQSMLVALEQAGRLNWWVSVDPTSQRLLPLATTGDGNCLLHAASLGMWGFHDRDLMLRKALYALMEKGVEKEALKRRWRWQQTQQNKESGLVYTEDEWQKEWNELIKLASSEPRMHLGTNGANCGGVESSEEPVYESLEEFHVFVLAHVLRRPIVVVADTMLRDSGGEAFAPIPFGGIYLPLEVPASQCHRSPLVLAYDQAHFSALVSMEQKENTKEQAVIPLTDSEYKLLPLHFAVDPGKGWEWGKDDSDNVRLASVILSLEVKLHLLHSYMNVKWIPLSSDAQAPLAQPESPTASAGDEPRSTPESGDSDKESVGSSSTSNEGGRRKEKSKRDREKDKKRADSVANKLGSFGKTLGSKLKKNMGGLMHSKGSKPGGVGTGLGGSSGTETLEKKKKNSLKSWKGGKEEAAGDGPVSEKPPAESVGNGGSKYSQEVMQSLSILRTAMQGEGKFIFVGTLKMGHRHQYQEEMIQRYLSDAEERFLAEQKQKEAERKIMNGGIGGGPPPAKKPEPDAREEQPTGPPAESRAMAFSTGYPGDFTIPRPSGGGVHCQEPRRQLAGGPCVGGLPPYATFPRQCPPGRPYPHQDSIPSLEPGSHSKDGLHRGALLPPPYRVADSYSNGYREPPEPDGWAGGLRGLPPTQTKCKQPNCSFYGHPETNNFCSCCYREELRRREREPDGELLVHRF
How it was run: as §1

PRPF8 = PRPF8 (UniProt Q6P2Q9)
How it was run: as §1

PSMD7 = target: T3, PSMD7 (UniProt P51665)
T3 sequence (whole entry): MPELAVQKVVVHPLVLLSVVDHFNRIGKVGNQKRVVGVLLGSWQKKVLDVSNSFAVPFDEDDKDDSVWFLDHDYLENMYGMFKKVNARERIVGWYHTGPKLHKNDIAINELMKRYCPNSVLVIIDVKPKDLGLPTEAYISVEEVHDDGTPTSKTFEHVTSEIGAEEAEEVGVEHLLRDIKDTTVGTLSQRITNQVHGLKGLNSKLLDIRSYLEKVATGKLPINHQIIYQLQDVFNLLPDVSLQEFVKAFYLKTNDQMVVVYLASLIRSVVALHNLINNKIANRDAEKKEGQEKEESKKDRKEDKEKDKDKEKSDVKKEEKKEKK
How it was run: as §1

UCHL1 = UCHL1 (UniProt P09936)
How it was run: as §1

UCHL3 = target: T4, UCHL3 (UniProt P15374)
T4 sequence (whole entry): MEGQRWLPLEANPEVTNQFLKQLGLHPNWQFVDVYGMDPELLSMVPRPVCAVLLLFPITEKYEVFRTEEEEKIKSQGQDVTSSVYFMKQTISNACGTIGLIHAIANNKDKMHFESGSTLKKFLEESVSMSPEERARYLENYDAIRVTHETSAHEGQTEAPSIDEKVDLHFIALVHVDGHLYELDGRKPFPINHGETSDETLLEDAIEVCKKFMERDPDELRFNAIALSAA
How it was run: as §1

UCHL5 = target: T5, UCHL5 (UniProt Q9Y5K5)
T5 sequence (whole entry): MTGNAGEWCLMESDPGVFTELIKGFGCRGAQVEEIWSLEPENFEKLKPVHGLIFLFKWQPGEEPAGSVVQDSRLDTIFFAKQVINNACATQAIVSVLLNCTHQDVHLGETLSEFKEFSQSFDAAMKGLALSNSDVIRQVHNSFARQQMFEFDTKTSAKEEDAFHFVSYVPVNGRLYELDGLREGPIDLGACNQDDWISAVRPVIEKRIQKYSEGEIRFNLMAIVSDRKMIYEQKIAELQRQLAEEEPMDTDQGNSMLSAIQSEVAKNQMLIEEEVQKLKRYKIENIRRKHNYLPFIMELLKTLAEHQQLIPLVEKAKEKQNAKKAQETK
How it was run: as §1

USP10 = USP10 (UniProt Q14694)
How it was run: as §1

USP15 = target: T6, USP15 (UniProt Q9Y4E8)
T6 sequence (whole entry): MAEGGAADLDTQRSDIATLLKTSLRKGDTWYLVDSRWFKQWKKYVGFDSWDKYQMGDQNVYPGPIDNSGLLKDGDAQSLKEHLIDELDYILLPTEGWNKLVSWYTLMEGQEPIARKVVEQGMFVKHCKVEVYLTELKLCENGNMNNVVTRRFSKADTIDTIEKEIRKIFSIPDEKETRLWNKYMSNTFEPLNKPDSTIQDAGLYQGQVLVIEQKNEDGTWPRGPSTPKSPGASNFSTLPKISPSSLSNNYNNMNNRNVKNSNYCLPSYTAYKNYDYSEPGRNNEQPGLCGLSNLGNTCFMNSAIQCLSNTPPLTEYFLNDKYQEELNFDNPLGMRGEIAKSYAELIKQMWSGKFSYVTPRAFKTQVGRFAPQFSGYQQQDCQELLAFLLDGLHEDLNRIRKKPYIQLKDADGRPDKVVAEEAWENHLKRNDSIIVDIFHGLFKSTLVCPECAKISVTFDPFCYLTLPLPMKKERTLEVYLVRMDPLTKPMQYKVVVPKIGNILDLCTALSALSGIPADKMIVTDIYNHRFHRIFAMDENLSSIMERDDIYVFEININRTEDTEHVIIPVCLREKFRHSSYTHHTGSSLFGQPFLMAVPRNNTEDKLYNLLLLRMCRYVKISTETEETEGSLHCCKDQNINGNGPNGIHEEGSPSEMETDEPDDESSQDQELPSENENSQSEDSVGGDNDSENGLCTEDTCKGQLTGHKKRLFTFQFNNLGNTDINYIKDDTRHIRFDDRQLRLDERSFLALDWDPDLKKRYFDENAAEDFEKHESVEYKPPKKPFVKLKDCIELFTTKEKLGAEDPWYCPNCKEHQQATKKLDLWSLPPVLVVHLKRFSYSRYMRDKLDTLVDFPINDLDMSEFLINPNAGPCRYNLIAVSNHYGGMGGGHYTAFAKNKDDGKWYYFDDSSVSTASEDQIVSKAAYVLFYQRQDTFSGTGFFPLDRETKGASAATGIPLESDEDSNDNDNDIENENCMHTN
How it was run: as §1

Sequence of UCHL1 (P09936 whole entry, looked up): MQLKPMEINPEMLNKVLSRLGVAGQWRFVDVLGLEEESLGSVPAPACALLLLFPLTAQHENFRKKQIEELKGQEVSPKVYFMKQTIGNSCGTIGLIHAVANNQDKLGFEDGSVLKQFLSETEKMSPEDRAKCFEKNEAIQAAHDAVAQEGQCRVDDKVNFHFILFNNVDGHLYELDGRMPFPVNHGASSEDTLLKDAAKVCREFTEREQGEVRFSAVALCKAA
Sequence of USP10 (Q14694 whole entry): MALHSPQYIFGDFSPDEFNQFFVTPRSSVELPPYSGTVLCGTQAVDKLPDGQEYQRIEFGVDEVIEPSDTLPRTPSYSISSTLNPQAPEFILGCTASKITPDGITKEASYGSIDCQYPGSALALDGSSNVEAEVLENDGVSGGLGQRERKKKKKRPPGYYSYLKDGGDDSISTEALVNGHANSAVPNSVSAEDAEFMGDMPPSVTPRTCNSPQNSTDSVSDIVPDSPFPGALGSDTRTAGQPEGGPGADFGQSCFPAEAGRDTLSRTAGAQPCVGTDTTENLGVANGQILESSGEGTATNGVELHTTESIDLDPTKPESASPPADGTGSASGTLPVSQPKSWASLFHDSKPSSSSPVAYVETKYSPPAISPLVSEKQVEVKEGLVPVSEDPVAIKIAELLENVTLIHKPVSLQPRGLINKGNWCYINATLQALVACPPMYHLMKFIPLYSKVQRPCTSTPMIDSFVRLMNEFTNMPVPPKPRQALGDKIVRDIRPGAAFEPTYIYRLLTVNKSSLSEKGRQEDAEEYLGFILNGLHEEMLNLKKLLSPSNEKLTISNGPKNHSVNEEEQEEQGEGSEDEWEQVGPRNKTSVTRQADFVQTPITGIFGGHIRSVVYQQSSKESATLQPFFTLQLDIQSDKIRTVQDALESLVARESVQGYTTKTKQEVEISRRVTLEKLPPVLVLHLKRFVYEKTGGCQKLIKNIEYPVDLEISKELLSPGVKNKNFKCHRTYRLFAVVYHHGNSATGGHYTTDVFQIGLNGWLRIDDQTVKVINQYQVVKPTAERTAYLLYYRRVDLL

## CC(NC(=O)CCl)c1cccc(Cl)c1 (centres undefined)
OTUD6B
  log2 ratio of Biotin-Ahx-Ub-VS probe labelling: -0.345
OTUD7B
  log2 ratio of Biotin-Ahx-Ub-VS probe labelling: -1.21 (active)
PRPF8
  log2 ratio of Biotin-Ahx-Ub-VS probe labelling: -0.202
PSMD7
  log2 ratio of Biotin-Ahx-Ub-VS probe labelling: -0.316
UCHL1
  log2 ratio of Biotin-Ahx-Ub-VS probe labelling: -1.58 (active)
UCHL3
  log2 ratio of Biotin-Ahx-Ub-VS probe labelling: -0.204
UCHL5
  log2 ratio of Biotin-Ahx-Ub-VS probe labelling: -0.426
USP10
  log2 ratio of Biotin-Ahx-Ub-VS probe labelling: -0.136
USP15
  log2 ratio of Biotin-Ahx-Ub-VS probe labelling: -0.301
